Values joined by “and” are separate entries in the source; they are usually repeats but may differ in a detail not shown here. Identical values can stand only once. In all, about 5,500 compounds went through this assay and about 2,000 (36%) were called active. Inconclusive results (about 18%) are left out. Rule as the data show it: active = normalized growth mostly below about 0.91 (no sharp cut-off); inconclusive = no clear call, values can overlap the other calls; inactive = mostly above about 0.92. Some of the results follow.
Test: chemical genetic growth profiling, strain panel (AID 1159580);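 also: tested at 20 µM; growth read once vehicle control cultures reached saturation at 30 °C; 1 = growth at the plate median or of vehicle wells; lower values mean less growth of the strain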
Conditions: S. cerevisiae deletion strains, growth OD

Measured: normalized growth

CC(=O)OCC(=O)[C@@]1(O)[C@H](C)CC2C3CCC4=CC(=O)C=C[C@]4(C)[C@@]3(F)[C@@H](O)C[C@@]21C (some centres undefined)
inactive: locus YAL013W, strain DEP1, hits give low values 1.01 | locus YAL021C, strain ccr4, hits give low values 0.959 | locus YAL026C, strain drs2, hits give low values 1 | locus YAL030W, strain snc1, hits give low values 0.969 | locus YBL061C, strain skt5, hits give low values 0.985 | locus YBR009C, strain hhf1, hits give low values 0.983 | locus YBR021W, strain FUR4, hits give low values 0.995 | locus YBR023C, strain chs3, hits give low values 0.978 | locus YBR171W, strain sec66, hits give low values 0.957 | locus YBR229C, strain ROT2, hits give low values 1.01 | locus YBR231C, strain swc5, hits give low values 0.962 | locus YBR279W, strain paf1, hits give low values 0.991 | locus YCL011C, strain gbp2, hits give low values 0.988 | locus YCL016C, strain dcc1, hits give low values 1.01 | locus YCL029C, strain bik1, hits give low values 1 | locus YCL061C, strain MRC1, hits give low values 0.98 | locus YCL069W, strain vba3, hits give low values 0.987 | locus YCR088W, strain abp1, hits give low values 0.984 | locus YDL005C, strain med2, hits give low values 0.964 | locus YDL035C, strain GPR1, hits give low values 1.03 | locus YDL040C, strain nat1, hits give low values 0.961 | locus YDL074C, strain BRE1, hits give low values 1.01 | locus YDL101C, strain DUN1, hits give low values 0.999 | locus YDL134C, strain PPH21, hits give low values 1.02 | locus YDL185W, strain tfp1, hits give low values 1.01 | locus YDL192W, strain arf1, hits give low values 0.998 | locus YDR001C, strain nth1, hits give low values 0.951 | locus YDR069C, strain doa4, hits give low values 0.948 | locus YDR101C, strain arx1, hits give low values 1.02 | locus YDR137W, strain rgp1, hits give low values 0.997 | locus YDR150W, strain NUM1, hits give low values 1.01 | locus YDR159W, strain sac3, hits give low values 0.962 | locus YDR162C, strain NBP2, hits give low values 1.02 | locus YDR195W, strain ref2 0.933 | locus YDR297W, strain sur2, hits give low values 0.988 | locus YDR318W, strain mcm21, hits give low values 0.999 | locus YDR334W, strain swr1, hits give low values 0.948 | locus YDR335W, strain msn5, hits give low values 0.966 | locus YDR388W, hits give low values 0.997 | locus YDR392W, strain spt3, hits give low values 1.07 | locus YDR502C, strain sam2, hits give low values 0.998 | locus YEL003W, strain gim4, hits give low values 0.981 | locus YEL037C, strain rad23, hits give low values 0.98 | locus YEL061C, strain CIN8 (second series), hits give low values 0.975 | locus YEL061C, strain CIN8, hits give low values 1.01 | locus YER015W, strain faa2, hits give low values 0.985 | locus YER016W, strain bim1, hits give low values 1.04 | locus YER110C, hits give low values 0.995 | locus YER111C, strain swi4, hits give low values 0.986 | locus YER155C, strain BEM2 (second series), hits give low values 0.967 | locus YER155C, strain BEM2, hits give low values 0.999 | locus YER167W, strain BCK2, hits give low values 1.01 | locus YFR010W, strain ubp6, hits give low values 0.958 | locus YGL078C, strain dbp3, hits give low values 0.997 | locus YGL086W, strain mad1, hits give low values 1 | locus YGL167C, strain pmr1, hits give low values 0.954 | locus YGL173C, strain kem1, hits give low values 0.961 | locus YGL227W, strain vid30, hits give low values 0.974 | locus YGL240W, strain doc1, hits give low values 0.949 | locus YGL248W, strain PDE1, hits give low values 1 | locus YGL253W, strain hxk2, hits give low values 0.984 | locus YGR078C, strain PAC10, hits give low values 1.01 | locus YGR135W, strain pre9, hits give low values 0.993 | locus YGR252W, strain gcn5, hits give low values 0.955 | locus YHR013C, strain ard1, hits give low values 0.998 | locus YHR027C, strain rpn1, hits give low values 0.982 | locus YHR030C, strain SLT2, hits give low values 1.01 | locus YHR079C, strain IRE1 (second series), hits give low values 0.996 | locus YHR079C, strain IRE1, hits give low values 1.01 | locus YHR094C, strain hxt1, hits give low values 0.995 | locus YHR129C, strain ARP1, hits give low values 1.01 | locus YHR142W, strain chs7, hits give low values 0.961 | locus YHR200W, strain rpn10, hits give low values 0.995 | locus YIL066C, strain RNR3, hits give low values 1.02 | locus YIL073C, strain SPO22, hits give low values 0.99 | locus YIL125W, strain kgd1, hits give low values 0.997 | locus YIR030C, strain dcg1, hits give low values 1 | locus YJL092W, strain hpr5, hits give low values 0.977 | locus YJL095W, strain BCK1 (second series), hits give low values 0.968 | locus YJL095W, strain BCK1, hits give low values 1.02 and 1.01 | locus YJL115W, strain asf1, hits give low values 0.951 | locus YJL129C, strain trk1, hits give low values 0.956 | locus YJL134W, strain LCB3, hits give low values 1.01 | locus YJL154C, strain vps35, hits give low values 0.964 | locus YJL164C, strain tpk1, hits give low values 1 | locus YJL166W, strain qcr8, hits give low values 0.915 | locus YJL168C, strain set2, hits give low values 1.01 | locus YJL187C, strain SWE1 (second series), hits give low values 1.01 | locus YJR043C, strain POL32, hits give low values 1 | locus YJR066W, strain TOR1, hits give low values 0.988 | locus YKL009W, strain mrt4, hits give low values 1 | locus YKL068W, hits give low values 0.998 | locus YKL085W, strain MDH1 (second series), hits give low values 1.03 | locus YKL085W, strain MDH1, hits give low values 1.03 | locus YKL160W, strain elf1, hits give low values 0.971 | locus YKL190W, strain CNB1, hits give low values 1.01 | locus YKR001C, strain vps1, hits give low values 0.988 | locus YKR026C, strain gcn3, hits give low values 0.964 | locus YKR091W, strain srl3, hits give low values 0.97 | locus YLL001W, strain dnm1, hits give low values 0.926 | locus YLL026W, hits give low values 0.991 | locus YLL041C, strain sdh2, hits give low values 0.955 | locus YLR027C, strain aat2, hits give low values 0.979 | locus YLR039C, strain RIC1, hits give low values 1.02 | locus YLR058C, strain SHM2, hits give low values 1.01 | locus YLR102C, strain apc9, hits give low values 0.993 | locus YLR113W, strain HOG1, hits give low values 1.02 | locus YLR221C, strain rsa3, hits give low values 1.02 | locus YLR258W, strain gsy2, hits give low values 0.992 | locus YLR262C, strain YPT6 (second series), hits give low values 0.92 | locus YLR262C, strain YPT6, hits give low values 1.02 | locus YLR268W, strain sec22, hits give low values 1.01 | locus YLR320W, strain mms22, hits give low values 1.02 | locus YLR330W, strain CHS5, hits give low values 1.01 | locus YLR342W, strain FKS1 (second series), hits give low values 1.04 | locus YLR342W, strain FKS1, hits give low values 0.969 | locus YLR357W, strain rsc2, hits give low values 0.982 | locus YLR370C, strain arc18, hits give low values 0.98 | locus YLR371W, strain rom2, hits give low values 0.997 | locus YLR384C, strain iki3, hits give low values 0.965 | locus YLR418C, strain cdc73, hits give low values 0.954 | locus YML016C, strain PPZ1, hits give low values 1.01 | locus YML032C, strain rad52, hits give low values 0.997 | locus YML120C, strain ndi1, hits give low values 0.973 | locus YML124C, strain tub3, hits give low values 1.03 | locus YMR058W, strain fet3, hits give low values 0.97 | locus YMR078C, strain ctf18, hits give low values 0.998 | locus YMR125W, strain sto1, hits give low values 0.963 | locus YMR129W, hits give low values 0.988 | locus YMR205C, strain PFK2, hits give low values 0.958 | locus YMR223W, strain ubp8, hits give low values 0.999 | locus YMR231W, strain pep5, hits give low values 0.965 | locus YMR307W, strain GAS1, hits give low values 0.959 | locus YNL067W, strain RPL9B, hits give low values 1.01 | locus YNL071W, strain lat1, hits give low values 0.992 | locus YNL183C, strain NPR1, hits give low values 0.974 | locus YNL209W, strain ssb2, hits give low values 0.993 | locus YNL233W, strain BNI4, hits give low values 1.01 | locus YNL248C, strain rpa49, hits give low values 1.01 | locus YNL250W, strain rad50, hits give low values 0.975 | locus YNL271C, strain bni1, hits give low values 1 | locus YNL298W, strain CLA4, hits give low values 0.989 | locus YNL307C, strain MCK1, hits give low values 0.998 | locus YNL322C, strain KRE1 (second series), hits give low values 0.961 | locus YNL322C, strain KRE1, hits give low values 0.995 | locus YNR049C, strain mso1, hits give low values 0.982 | locus YNR052C, strain pop2, hits give low values 1.01 | locus YOL012C, strain htz1 0.869 | locus YOL147C, strain pex11, hits give low values 0.999 | locus YOR001W, strain rrp6, hits give low values 0.963 | locus YOR061W, strain CKA2, hits give low values 1.02 | locus YOR069W, strain VPS5, hits give low values 1.01 | locus YOR070C, strain gyp1, hits give low values 0.99 | locus YOR080W, strain dia2, hits give low values 0.946 | locus YOR083W, strain WHI5, hits give low values 0.978 | locus YOR106W, strain vam3, hits give low values 0.927 | locus YOR136W, strain idh2, hits give low values 0.994 | locus YOR144C, strain elg1, hits give low values 0.999 | locus YOR184W, strain ser1, hits give low values 1.01 | locus YOR231W, strain MKK1, hits give low values 1.03 | locus YOR265W, strain rbl2, hits give low values 0.982 | locus YOR270C, strain vph1, hits give low values 0.95 | locus YOR290C, strain snf2, hits give low values 1 | locus YOR316C, strain cot1, hits give low values 1 | locus YPL051W, strain arl3, hits give low values 1.01 | locus YPL078C, strain atp4, hits give low values 0.934 | locus YPL106C, strain sse1, hits give low values 0.969 | locus YPL240C, strain hsp82, hits give low values 0.969 | locus YPL256C, strain CLN2, hits give low values 1.03 | locus YPR119W, strain clb2, hits give low values 0.997 | locus YPR141C, strain kar3, hits give low values 0.99 | locus YPR163C, strain tif3, hits give low values 0.996 | locus YPR167C, strain met16, hits give low values 1 | strain wtn01, hits give low values 0.997
